Records with an inconclusive call do not appear. Entries that show only a call come without a potency. Values without a mark were called inactive. Calls of active or inactive are those of the source. The call rests on the fitted dose curve; in most records, active means well fitted curve in the direction sought with a large enough effect; inconclusive means small, poorly fitted or top-dose-only effect, or another doubt; inactive means no such curve, though single readings can be large; an effect the other way counts as inactive or inconclusive.
How the values were obtained:
[1] = target: Cytochrome P450 3A7 (Homo sapiens) (UniProt P24462); experiment: Cytochrome P450 family 3 subfamily A member 7 (CYP3A7) small molecule antagonists: luciferase biochemical qHTS assay (AID 1963596); further: nearly all actives have a fitted effect of over 40% in size; further: potency means the concentration at half of the fitted maximal effect
Cytochrome P450 3A7 (Homo sapiens), sequence (P24462 whole entry, looked up): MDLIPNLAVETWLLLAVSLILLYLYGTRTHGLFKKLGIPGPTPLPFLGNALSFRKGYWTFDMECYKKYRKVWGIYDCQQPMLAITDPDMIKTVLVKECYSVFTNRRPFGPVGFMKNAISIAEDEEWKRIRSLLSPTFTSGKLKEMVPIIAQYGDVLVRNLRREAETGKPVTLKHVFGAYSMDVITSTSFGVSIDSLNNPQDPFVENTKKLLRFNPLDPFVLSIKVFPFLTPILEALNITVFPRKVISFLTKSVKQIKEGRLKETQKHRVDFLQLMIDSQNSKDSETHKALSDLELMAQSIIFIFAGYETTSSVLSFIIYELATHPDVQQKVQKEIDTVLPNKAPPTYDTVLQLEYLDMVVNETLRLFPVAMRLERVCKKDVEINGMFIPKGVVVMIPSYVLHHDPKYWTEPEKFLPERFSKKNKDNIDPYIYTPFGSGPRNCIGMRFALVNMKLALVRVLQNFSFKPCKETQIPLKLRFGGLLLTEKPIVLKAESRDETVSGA
How it was run: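 Luminescence read-out (relative luminescence units) after 20 min with detection reagent, which stops the reaction. Enzyme, proluciferin substrate and compound preincubated 10 min, RT; NADPH regeneration system then started 1 h reaction. Ketoconazole as positive control.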

[2] = Viability qHTS for spleen associated tyrosine kinase inhibitor (SYKi) naive MV4-11 cells (AID 1963823); further: nearly all actives have a fitted effect of over 40% in size; further: potency means the concentration at half of the fitted maximal effect
How it was run: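 Compounds were dispensed acoustically onto plates, MV4-11 cells (SYKi-naive) added at 500 per well, and plates incubated 72 hr at 37 C. CellTiter-Glo was added and luminescence measured after 10 min.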

[3] = Cellular viability qHTS for adrenocortical cancer (ACC) cell line SW-13 (AID 1963989); conditions: SW-13 ACC cells viability, CellTiter-Glo, 48 h; activity (max response): active compounds read low; further: nearly all actives have a fitted effect of over 65% in size; further: potency means the concentration at half of the fitted maximal effect;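 on activity (max response): cells grown in serum-free medium with ITS supplement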
How it was run: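 Luminescent ATP read-out (CellTiter-Glo, 20 min at room temperature) measured metabolically competent SW-13 cells after 48 h compound treatment. Final concentrations spanned up to 46 uM; bortezomib served as positive control.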

[4] = Cellular viability qHTS for adrenocortical cancer (ACC) cell line NCI-H295R (AID 1963990); further: nearly all actives have a fitted effect of over 60% in size
How it was run: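 IC50 and maximal efficacy derive from four-parameter logistic modelling of titration curves, with reads scaled between DMSO-only wells (0%) and doxorubicin hydrochloride (100% inhibition). Compounds spanned up to 46 uM over 48 h.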

[5] = Quantitative highthroughput screen to assess conditional lethalithy of SEM cells grown in RPMI1640 with dialyzed fetal bovine serum (RPMI+ds) (AID 1963884); further: potency means the concentration at half of the fitted maximal effect; nearly all actives have a fitted effect of over 35% in size
How it was run: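 Each medium arm—HPLM with 10% dialyzed FBS, or RPMI1640 with 5 mM glucose and 10% untreated or dialyzed FBS—was screened against an 11-point, 3-fold compound titration for 48 h at 37 °C, with CellTiter-Glo luminescence as endpoint.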

NC1CCN(c2nc3c(cc2F)c(=O)c(C(=O)O)cn3-c2ccc(F)cc2F)C1 (centres undefined)
Potency [1]: inactive | Potency [2]: inactive | activity (max response) [3]: -6.92% | Potency [4]: inactive

CN(C)CCN1CCN(c2cccc(Cl)c2)C1=O
Potency [1]: inactive | Potency [2]: inactive | activity (max response) [3]: 10.1%

OC1(c2ccccc2)CCNCC1
Potency [1]: inactive | Potency [2]: inactive | activity (max response) [3]: 4.15% | Potency [4]: inactive

CCCCCCCCCCCC(=O)[O][Sn]([CH2]CCC)([CH2]CCC)[O]C(=O)CCCCCCCCCCC
Potency [1]: 19.5 µM (active) | Potency [2]: inactive | activity (max response) [3]: 2.55%

CC(=O)N(CC(O)CO)c1c(I)c(C(=O)NCCO)c(I)c(C(=O)NCC(O)CO)c1I (centres undefined)
Potency [1]: inactive | Potency [2]: inactive | activity (max response) [3]: 7.39% | Potency [4]: inactive

Cn1cc(-c2cnn3c(N)c(Br)c([C@@H]4CCCNC4)nc23)cn1
Potency [1]: inactive | Potency [2]: 0.417 µM (active) | Potency [3]: 12.6 µM (active)

CCOC(=O)Cn1cccc1-c1nc(-c2ccc(OC)cc2)c(-c2ccc(OC)cc2)s1
Potency [1]: inactive | Potency [2]: 9.44 µM (active) | activity (max response) [3]: 9.49%

O=C(CO)N1CCC(c2[nH]nc(-c3ccc(Cl)cc3)c2-c2ccncn2)CC1
Potency [1]: inactive | Potency [2]: 2.31 µM (active) | Potency [5]: 13.2 µM (active) | activity (max response) [3]: -7.74% | Potency [4]: inactive

COc1cc(C)nc(-n2nc(C)cc2OC)n1
Potency [1]: inactive | Potency [2]: inactive | activity (max response) [3]: 11%

O=C(Oc1ccccc1)c1ccccc1O
Potency [1]: inactive | Potency [2]: inactive | activity (max response) [3]: 1.95% | Potency [4]: inactive

OCc1ccccn1
Potency [1]: inactive | Potency [2]: inactive | activity (max response) [3]: -4.99% | Potency [4]: inactive

Cc1cn([C@H]2C[C@H](F)[C@@H](CO)O2)c(=O)[nH]c1=O
Potency [1]: inactive | Potency [2]: inactive | activity (max response) [3]: 3.39% | Potency [4]: inactive
